High-throughput results (PubChem)
This is a sample that favours compounds with a hit; in the whole collection about 7.6% have one here.
Cav32 inh = Cav3.2 calcium influx blockers – cell-based, Fluo-4 calcium fluorescence, FDSS, MLSMR library, primary screen; actives 4% (n = 100,000); Cav3.2-expressing cells; active compounds read low; AID 449739, 2010; Voltage-dependent T-type calcium channel subunit alpha-1H (Homo sapiens), O95180; B-score at 10 µM;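 active = single-dose well whose peak fluorescence ratio is a statistical outlier from its plate by either plate-standardised score or position-corrected B-score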
PLAP activator = PLAP enzyme activators, biochemical, luminescence, HTS. Alkaline phosphatase, placental type (Homo sapiens), P05187. purified PLAP enzyme, luminescent substrate read-out; active compounds read high. activation fold at 20 µM. actives 1.2% (n = 96,000). AID 696, 2007; in the data active = activation fold above about 2
Target sequence (P05187 whole entry, looked up): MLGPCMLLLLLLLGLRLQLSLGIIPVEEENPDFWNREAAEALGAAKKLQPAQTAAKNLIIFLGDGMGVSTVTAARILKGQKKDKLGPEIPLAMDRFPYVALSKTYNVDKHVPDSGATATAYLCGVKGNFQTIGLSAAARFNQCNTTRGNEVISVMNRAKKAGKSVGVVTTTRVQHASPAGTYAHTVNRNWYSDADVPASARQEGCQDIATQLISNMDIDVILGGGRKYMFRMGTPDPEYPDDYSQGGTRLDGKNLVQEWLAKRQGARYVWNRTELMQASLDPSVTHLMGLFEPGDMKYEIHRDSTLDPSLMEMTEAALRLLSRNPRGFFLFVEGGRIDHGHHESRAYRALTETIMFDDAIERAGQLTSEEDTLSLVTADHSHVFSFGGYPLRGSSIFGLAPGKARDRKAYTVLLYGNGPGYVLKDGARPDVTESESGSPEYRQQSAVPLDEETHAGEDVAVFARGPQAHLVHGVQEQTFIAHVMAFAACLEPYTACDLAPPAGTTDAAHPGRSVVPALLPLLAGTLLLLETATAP
M1 ag = M1 muscarinic receptor agonists, primary screen, CHO-M1 cells, Fluo-4 calcium, agonist mode. Muscarinic acetylcholine receptor M1. Fluo-4 calcium fluorescence; active compounds read high. B-score at 10 µM. actives 3% (n = 64,000). AID 626, 2007;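 active = fluorescence rise, raw or as B-score row- and column-corrected plate score, outside the 99.7% band of its plate's samples, either direction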
M1 antag = antagonists of rat M1 muscarinic receptor | actives 3.4% (n = 64,000) | AID 628, 2007 | B-score at 10 µM | CHO-M1 cells, Fluo-4 calcium, ACh EC80 antagonist mode; active compounds read low | Muscarinic acetylcholine receptor M1 (Rattus norvegicus), P08482;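 active = calcium fluorescence response, raw or row-and-column corrected B-score, differing from the plate sample mean either way at a set confidence level, mostly lower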
* marks the source's active call; other numbers are inactive results; x = not tested or not shown.

SMILES	Cav32 inh	PLAP activator	M1 ag	M1 antag
CN(CC(CC(=O)Nc1nncs1)c1ccccc1)S(=O)(=O)c1ccccc1 (centres undefined)	-2.4	1.2	-0.4	0.21
CC(C)(C)NS(=O)(=O)c1cnc(Cl)c(Cl)c1	0.26	0.8	x	x
O=C(Nc1nnc(-c2ccccc2Cl)o1)c1nc2ccccc2s1	-4.5*	1.6	x	x
COc1ccc(N2CCN(C(=O)CSc3nnc(CNc4ccccc4)o3)CC2)cc1	0.031	x	-2.5*	-0.31
CCc1nnc(NC(=O)CC(CN(C)S(=O)(=O)c2ccccc2)c2ccccc2)s1 (centres undefined)	-6.9*	1	x	x
O=c1ccn(-c2cccc(C(F)(F)F)c2)nc1-c1ccn(-c2ccccc2)n1	-5.7*	1.1	x	x
COC(=O)C(NNc1ccccc1)(NC(=O)c1ccc(F)cc1)C(F)(F)F (centres undefined)	-1.1	0.9	x	x
O=C(O)Cn1nnc(-c2cccs2)n1	x	0.9	-0.11	-1.1
COc1cccc(-c2cc(C(=O)Nc3nc4ccccc4s3)c3ccccc3n2)c1	-1.6	1.1	x	x
O=c1n(Cc2ccc(Cl)cc2)c2sc3c(c2c2ncnn12)CCCC3	0.084	0.9	-0.21	0.23
CCOC(=O)c1cnc(SCc2ccc(C(C)(C)C)cc2)nc1N	-7.2*	0.8	x	x
O=C(NC1CCCCC1)c1nc2c(nnn2Cc2ccccc2Cl)c(=O)[nH]1	-5.3*	x	1.9	0.66
O=C(CCCc1cccs1)Nc1nc2c(s1)CCCC2	-7.6*	1.2	0.46	-0.45
COc1ccc(N2CCN(C(=O)CCCn3c(=O)[nH]c4cc(Cl)ccc4c3=O)CC2)cc1	1.4	2*	x	x
CC(C)CNc1oc(-c2ccc(F)cc2)nc1C#N	-3.5	0.8	0.92	-0.37
O=[N+]([O-])c1cc(S(=O)(=O)Nc2cccc(C(F)(F)F)c2)ccc1-n1nnc2ccccc21	-5.6*	1.6	x	x
O=c1cc(-c2cccs2)oc2ccc(Cl)cc12	-0.51	1	x	x
Cc1cccc(C(=O)NNC2=C(C(=O)C(F)(F)F)CCC2)c1O	-8*	2.3*	x	x
N#CC(c1ccc(Cl)cc1)c1ncc(C(F)(F)F)cc1Cl (centres undefined)	-4.6*	0.9	x	x
Cc1ccc(CN(C(=O)Cn2nnc3ccccc32)C(C(=O)NCc2ccco2)c2cccs2)cc1 (centres undefined)	-9.4*	1.8	-0.39	-0.032
Cc1nn(C(C)C(=O)NNC(=S)Nc2ccc(Cl)cc2)c(C)c1[N+](=O)[O-] (centres undefined)	-2.2	2.4*	x	x
CC(C)CCN(C(=O)Nc1ccccc1)C(C)c1cccs1 (centres undefined)	-4.8*	1	x	x
Cc1c(Cl)cccc1NC(=S)NN1CCOCC1	1	1	x	x
O=C(CSc1nnc(-c2cccs2)n1Cc1ccccc1)NCc1ccc2c(c1)OCO2	-4.7*	1.1	x	x
CNc1ncc(C(=O)C(C)(C)C)s1	-0.35	1	x	x
SMILES	Cav32 inh	PLAP activator	M1 ag	M1 antag
COc1ccccc1-c1nc(S(=O)(=O)c2ccc(Cl)cc2)c(N(C)C)o1	2.7	1	-0.54	-0.09
CC1CCCC(C)N1c1nnc(NC(=O)c2cc(-c3ccc(Br)cc3)on2)s1 (centres undefined)	x	1.7	x	x
O=C1NCCc2c1[nH]c1c(Cl)ccc(Cl)c21	1	0.9	28*	0.2
CCN1CCN(CC(O)COc2ccc(C(C)=O)cc2)CC1 (centres undefined)	0.009	0.8	-1.4	-0.0022
COc1ccc(C2CC(c3ccccc3)Nc3nc(NC(=O)c4cccs4)nn32)cc1 (centres undefined)	-1.8	1.5	-0.26	-0.28
CCOc1nc2ccccc2nc1C	-0.31	1	x	x
O=C(Nc1nnc(CCN2CCOCC2)s1)C1CCCCC1	0.23	1.2	-0.0075	0.024
Oc1ccc(Oc2ccc3c(C(F)(F)F)cc(C(F)(F)F)nc3n2)cc1	-6.9*	1	x	x
CN1CCN(C(=O)C2=C[C@H](c3ccc4c(c3)OCO4)C[C@H](OCCCCO)O2)CC1	1.6	x	x	x
CN1c2ccccc2C(O)=C(C(=S)Nc2ccc(F)c(Cl)c2)S1(=O)=O	-11*	1.2	x	x
Nc1c(C(=O)NCC2CCCO2)c2nc3ccccc3nc2n1/N=C/c1ccncc1 (centres undefined)	x	x	1.2	-1.2
CCCCCn1c(=NC(C)=O)c(C#N)cc2c(=O)n3cccc(C)c3nc21	x	x	5.3*	0.039
CCOC(=O)c1c(NC(=O)CSc2nnc(CNc3ccc(OC)cc3)n2C)sc(C)c1C	-6.6*	1.5	0.48	-0.48
O=C(NCCC(c1ccccc1)c1ccccc1)c1ccc(Br)o1	-6.5*	0.9	x	x
c1ccc(-c2nc3nonc3nc2-c2ccccc2)cc1	x	0.8	-0.33	-1.9
O=S(=O)(NC1CCCCC1)c1ccc(Cl)s1	-0.081	1.2	0.22	-0.44
CC1CCC(C(=O)NC(C(=O)N2CCc3ccccc3C2)C(C)C)CC1 (centres undefined)	-5.4*	0.9	x	x
